This is part of a sample that, as a whole, favours compounds with a hit. Of some 83,000 tested, about 20% had one in any assay.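 Method: cells in 96-well plates; compound added at one concentration; 48 h incubation; percent growth measured; values under 10 scored active.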 Active and inactive are the calls of the source.
What was measured:
Test in all cases: NCI-60 one-dose screen, 48 h (100 = growth as untreated, 0 = no growth, -100 = all killed)
Details in all cases: 10 µM unless noted
SR leukemia = tested on: SR leukemia
RPMI-8226 leukemia = tested on: RPMI-8226 leukemia
OVCAR-8 ovarian = tested on: OVCAR-8 ovarian
OVCAR-4 ovarian = tested on: OVCAR-4 ovarian
SK-OV-3 ovarian = tested on: SK-OV-3 ovarian
IGROV1 ovarian = tested on: IGROV1 ovarian
OVCAR-3 ovarian = tested on: OVCAR-3 ovarian
HS 578T breast = tested on: HS 578T breast
NCI/ADR-RES ovarian = tested on: NCI/ADR-RES ovarian
OVCAR-5 ovarian = tested on: OVCAR-5 ovarian

Measured: growth

CCOc1ccc2c(c1)/C(=C\C=C\C1CC(C)C3CC(OCC)CCC3N1CC)CC(C)N2CC (stereo not given)
inactive: OVCAR-4 ovarian 15.4% | SK-OV-3 ovarian 14.9% | IGROV1 ovarian 32.4% | HS 578T breast 63.6% | NCI/ADR-RES ovarian 60.8%
active: SR leukemia -47.6% | RPMI-8226 leukemia -52.2% | OVCAR-8 ovarian 6.8% | OVCAR-3 ovarian 8.69%

CC(C)(C)c1ccc(O)c(Br)c1
inactive: SR leukemia 106% | RPMI-8226 leukemia 85% | OVCAR-8 ovarian 103% | OVCAR-5 ovarian 98.1% | SK-OV-3 ovarian 120% | IGROV1 ovarian 111% | OVCAR-3 ovarian 99.2% | HS 578T breast 96.4% | NCI/ADR-RES ovarian 100%

Oc1c(Cl)cc(Cl)cc1C(c1cc(Cl)cc(Cl)c1O)C(Cl)(Cl)Cl
active: SR leukemia 9.73% | RPMI-8226 leukemia -9.94% | OVCAR-8 ovarian -0.45% | OVCAR-5 ovarian 1.83% | SK-OV-3 ovarian -16.7% | IGROV1 ovarian -15.7% | OVCAR-3 ovarian -7.63% | HS 578T breast -11.5% | NCI/ADR-RES ovarian -15.7%

CN(C)c1ccc(/C=C/c2ccnc3ccccc23)cc1
inactive: SR leukemia 21% | RPMI-8226 leukemia 11.7% | OVCAR-8 ovarian 20.2% | OVCAR-5 ovarian 84.4% | OVCAR-3 ovarian 45.1% | HS 578T breast 53.5% | NCI/ADR-RES ovarian 29.3%

O/N=C1\c2ccccc2-c2ccc(F)cc21
inactive: SR leukemia 91.2% | RPMI-8226 leukemia 85.8% | OVCAR-8 ovarian 102% | OVCAR-5 ovarian 93.8% | SK-OV-3 ovarian 97.3% | IGROV1 ovarian 85.4% | HS 578T breast 120% | NCI/ADR-RES ovarian 107%

O=C(NOC(=O)c1ccccc1)c1ccccc1
inactive: SR leukemia 84.5% | RPMI-8226 leukemia 75.7% | OVCAR-8 ovarian 119% | OVCAR-5 ovarian 109% | SK-OV-3 ovarian 109% | IGROV1 ovarian 107% | OVCAR-3 ovarian 115% | HS 578T breast 83.5% | NCI/ADR-RES ovarian 93.7%

CC(=O)c1ccc2c(c1)CCc1ccccc1-2
inactive: SR leukemia 103% | RPMI-8226 leukemia 108% | OVCAR-8 ovarian 109% | OVCAR-4 ovarian 98.8% | SK-OV-3 ovarian 101% | IGROV1 ovarian 119% | OVCAR-3 ovarian 125% | HS 578T breast 103% | NCI/ADR-RES ovarian 119%

OC(Cc1cc(CC(O)(C(F)(F)F)C(F)(F)F)nc(CC(O)(C(F)(F)F)C(F)(F)F)c1)(C(F)(F)F)C(F)(F)F
inactive: IGROV1 ovarian 20.4%
active: SR leukemia 4.85% | RPMI-8226 leukemia -7.53% | OVCAR-8 ovarian 9.71% | OVCAR-4 ovarian 6.38% | SK-OV-3 ovarian -16.8% | OVCAR-3 ovarian -3.61% | HS 578T breast 5.53% | NCI/ADR-RES ovarian 3.76%

CC12CCC(O)CC1=CCC1C2CCC2(C)C3=NN=CC3CC12 (stereo not given)
inactive: SR leukemia 60.1% | RPMI-8226 leukemia 96.5% | OVCAR-8 ovarian 107% | OVCAR-5 ovarian 106% | SK-OV-3 ovarian 115% | OVCAR-3 ovarian 116% | HS 578T breast 95.6% | NCI/ADR-RES ovarian 98.6%

C[n+]1ccccc1C[n+]1ccccc1
inactive: SR leukemia 88.6% | RPMI-8226 leukemia 108% | OVCAR-8 ovarian 95.9% | OVCAR-5 ovarian 113% | SK-OV-3 ovarian 109% | IGROV1 ovarian 130% | OVCAR-3 ovarian 123% | HS 578T breast 121% | NCI/ADR-RES ovarian 113%

NC(=S)N/N=C\c1nccc2c(C(F)(F)F)cccc12
inactive: OVCAR-8 ovarian 11.1% | OVCAR-5 ovarian 36% | SK-OV-3 ovarian 11.4% | OVCAR-3 ovarian 15.3% | HS 578T breast 54.3%
active: SR leukemia -28.6% | RPMI-8226 leukemia -13.9% | IGROV1 ovarian 4.12% | NCI/ADR-RES ovarian 0.716%

CC(=O)c1c(O)c(C)c(O)c2c1OC1=CC(=O)C(C(C)=O)C(=O)C12C (stereo not given)
inactive: SR leukemia 58% | RPMI-8226 leukemia 41.6% | OVCAR-8 ovarian 92.7% | OVCAR-5 ovarian 88.3% | SK-OV-3 ovarian 98.8% | IGROV1 ovarian 69.9% | NCI/ADR-RES ovarian 63.4%

CCN1CCCC(Nc2cc(C)nc(/N=C(/N)Nc3ccc(Cl)c(Cl)c3)n2)C1 (stereo not given)
inactive: IGROV1 ovarian 14.5% | NCI/ADR-RES ovarian 17.2%
active: SR leukemia -60.3% | RPMI-8226 leukemia -31.6% | OVCAR-8 ovarian -21.5% | OVCAR-4 ovarian -17.3% | SK-OV-3 ovarian 6.57% | OVCAR-3 ovarian -49% | HS 578T breast -37.8%

O=[N+]([O-])c1ccc2c(c1)Cc1ccccc1-2
inactive: SR leukemia 91.4% | RPMI-8226 leukemia 121% | OVCAR-8 ovarian 98.9% | OVCAR-5 ovarian 91.3% | SK-OV-3 ovarian 112% | IGROV1 ovarian 94.7% | OVCAR-3 ovarian 103% | HS 578T breast 102% | NCI/ADR-RES ovarian 99%

N#Cc1c2ccccc2nc2ccccc12
inactive: SR leukemia 103% | RPMI-8226 leukemia 99.3% | OVCAR-8 ovarian 93.9% | OVCAR-4 ovarian 83.2% | SK-OV-3 ovarian 116% | IGROV1 ovarian 108% | OVCAR-3 ovarian 110% | HS 578T breast 103% | NCI/ADR-RES ovarian 100%

Nc1ccc(C(=O)/C=C/c2ccccc2)cc1
inactive: SR leukemia 46.9% | RPMI-8226 leukemia 43% | OVCAR-8 ovarian 102% | OVCAR-5 ovarian 113% | SK-OV-3 ovarian 110% | IGROV1 ovarian 90.4% | OVCAR-3 ovarian 75.2% | HS 578T breast 106% | NCI/ADR-RES ovarian 101%

O=[N+]([O-])/C(=C/c1ccccc1)c1ccccc1
inactive: SR leukemia 88.5% | RPMI-8226 leukemia 108% | OVCAR-8 ovarian 105% | OVCAR-4 ovarian 99% | SK-OV-3 ovarian 100% | IGROV1 ovarian 104% | OVCAR-3 ovarian 109% | HS 578T breast 110% | NCI/ADR-RES ovarian 106%

COC(=O)c1ccc(=O)c2nc3/c(=C/O)c(O)cc(=O)c3[nH]c12
inactive: RPMI-8226 leukemia 51.1% | OVCAR-8 ovarian 12.2% | OVCAR-5 ovarian 54.7% | SK-OV-3 ovarian 52% | NCI/ADR-RES ovarian 11%
active: SR leukemia -11.4% | IGROV1 ovarian -61.2% | OVCAR-3 ovarian -4.24% | HS 578T breast -10.3%

N#CCc1cccc2ccccc12
inactive: SR leukemia 100% | RPMI-8226 leukemia 103% | OVCAR-8 ovarian 105% | OVCAR-5 ovarian 110% | SK-OV-3 ovarian 113% | IGROV1 ovarian 106% | OVCAR-3 ovarian 120% | HS 578T breast 122% | NCI/ADR-RES ovarian 115%

Cc1ccc(Nc2ccc(O)c3c2C(=O)c2c(O)ccc(Nc4ccc(C)cc4)c2C3=O)cc1
inactive: SR leukemia 108% | RPMI-8226 leukemia 96.6% | OVCAR-8 ovarian 91.4% | OVCAR-5 ovarian 106% | SK-OV-3 ovarian 108% | OVCAR-3 ovarian 113% | HS 578T breast 103% | NCI/ADR-RES ovarian 107%

Oc1ccc(Cl)cc1Cc1cc(Cl)ccc1O
active: RPMI-8226 leukemia -1.2% | OVCAR-3 ovarian 9.92% | NCI/ADR-RES ovarian 4.47%
inactive: SR leukemia 81.4% | OVCAR-8 ovarian 20.9% | OVCAR-4 ovarian 38.7% | SK-OV-3 ovarian 84.8% | IGROV1 ovarian 41.1% | HS 578T breast 34.2%

OC(c1cc(-c2ccc(Cl)cc2)nc2c(Cl)cccc12)C1CCCCN1 (stereo not given)
active: SR leukemia -39.4% | RPMI-8226 leukemia -17.3% | OVCAR-8 ovarian -75.2% | OVCAR-5 ovarian -70.9% | SK-OV-3 ovarian -73.4% | IGROV1 ovarian -73.7% | OVCAR-3 ovarian -95.1% | HS 578T breast -47.6% | NCI/ADR-RES ovarian -70.3%

Cc1c(O)ccc(SC#N)c1C
inactive: SR leukemia 105% | RPMI-8226 leukemia 96.6% | OVCAR-8 ovarian 102% | OVCAR-4 ovarian 107% | SK-OV-3 ovarian 108% | IGROV1 ovarian 110% | OVCAR-3 ovarian 90.8% | HS 578T breast 124% | NCI/ADR-RES ovarian 106%

O=[N+]([O-])c1cc(-c2ccccc2)c(O)c([N+](=O)[O-])c1
inactive: SR leukemia 80.4% | RPMI-8226 leukemia 38.9% | OVCAR-8 ovarian 91.7% | OVCAR-4 ovarian 62.6% | SK-OV-3 ovarian 83% | IGROV1 ovarian 106% | OVCAR-3 ovarian 69.7% | HS 578T breast 84.4% | NCI/ADR-RES ovarian 94.7%

Nc1ccc(Oc2ccccc2)c(Cl)c1
inactive: SR leukemia 92.1% | RPMI-8226 leukemia 101% | OVCAR-8 ovarian 95% | OVCAR-5 ovarian 83.9% | SK-OV-3 ovarian 91.6% | IGROV1 ovarian 112% | OVCAR-3 ovarian 113% | HS 578T breast 91.7% | NCI/ADR-RES ovarian 114%

O=C(O)c1cccc2cccc(-c3c4ccc(=O)c(O)c-4oc4c(O)c(O)ccc34)c12
inactive: SR leukemia 83.6% | RPMI-8226 leukemia 123% | OVCAR-8 ovarian 100% | OVCAR-5 ovarian 97.5% | SK-OV-3 ovarian 90.1% | IGROV1 ovarian 101% | OVCAR-3 ovarian 93.5% | HS 578T breast 99.5% | NCI/ADR-RES ovarian 96.7%

CN(C)CCSC1=Nc2ccc(Cl)cc2C(c2ccccc2Cl)N(C)C1 (stereo not given)
inactive: SR leukemia 44.1% | RPMI-8226 leukemia 50.7% | OVCAR-8 ovarian 78.8% | OVCAR-5 ovarian 88.4% | SK-OV-3 ovarian 72% | IGROV1 ovarian 41.6% | OVCAR-3 ovarian 59.9% | HS 578T breast 24.2% | NCI/ADR-RES ovarian 66%

COC(=O)c1cc([N+](=O)[O-])cc([N+](=O)[O-])c1Cl
active: OVCAR-3 ovarian -44.7%
inactive: SR leukemia 30.9% | RPMI-8226 leukemia 87.1% | OVCAR-8 ovarian 76.1% | OVCAR-5 ovarian 97.9% | SK-OV-3 ovarian 102% | IGROV1 ovarian 95.7% | NCI/ADR-RES ovarian 99.1%

O=[N+]([O-])c1ccc(C(Br)c2ccc([N+](=O)[O-])cc2)cc1
active: SR leukemia 7.81% | IGROV1 ovarian -53.2%
inactive: RPMI-8226 leukemia 66.1% | OVCAR-5 ovarian 124% | OVCAR-4 ovarian 64.3% | SK-OV-3 ovarian 97.3% | OVCAR-3 ovarian 110% | HS 578T breast 107% | NCI/ADR-RES ovarian 91.5%

O=[N+]([O-])c1ccc(C2N(Cc3ccc(Cl)cc3)CCN2Cc2ccc(Cl)cc2)cc1
inactive: SR leukemia 64.8% | RPMI-8226 leukemia 83.9% | OVCAR-5 ovarian 89.6% | OVCAR-4 ovarian 102% | SK-OV-3 ovarian 90.1% | IGROV1 ovarian 85.9% | OVCAR-3 ovarian 91.3% | HS 578T breast 102% | NCI/ADR-RES ovarian 87.6%

C[C@@]1(CO)[C@H](O)CC[C@@]2(C)[C@H]1CC[C@H]1C[C@@H]3C[C@@]12CC[C@@]3(O)COC(=O)CN
inactive: SR leukemia 18.9% | RPMI-8226 leukemia 43% | OVCAR-5 ovarian 24.7% | OVCAR-4 ovarian 87.9% | SK-OV-3 ovarian 74.8% | IGROV1 ovarian 33.5% | OVCAR-3 ovarian 70.9% | NCI/ADR-RES ovarian 11.1%
